What all share (conditions): mRNA level, 48 h; actives raise or lower the signal
Read-out in experiment [1]: Potassium channel subfamily K member 1 (KCNK1), KCNK1 (gene 3775)
Kind of experiment: LTEA_HepaRG_KCNK1: Life Technologies and Expression Analysis (LTEA) Assay for Potassium channel subfamily K member 1 (KCNK1) using HepaRG (AID 2283511). The procedure, abridged: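 HepaRG, 48 h exposure, 8-pt half-log series top 100 uM, 0.5% DMSO vehicle, duplicates. Readout: KCNK1 transcript by qRT-PCR (Fluidigm array), housekeeping-normalized; bidirectional curve fit relative to DMSO baseline.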

Read-out in experiment [2]: Keratin 19 (KRT19), KRT19 (gene 3880)
The experiment is described as follows: LTEA_HepaRG_KRT19: Life Technologies and Expression Analysis (LTEA) Assay for Keratin 19 (KRT19) using HepaRG (AID 2283512). The essentials: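 KRT19 transcript levels, measured by Fluidigm qRT-PCR against three housekeeping genes, are fitted for gain or loss of signal relative to DMSO. Human HepaRG cells receive test chemicals (top 100 uM, half-log steps, 0.5% DMSO) for 48 hours.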

Read-out in experiment [3]: JUN Transcription Factor, JUN (gene 3725)
The experiment is described as follows: LTEA_HepaRG_JUN: Life Technologies and Expression Analysis (LTEA) Assay for JUN Transcription Factor using HepaRG (AID 2283513). The essentials:
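HepaRG, 48 h exposure, 8-pt half-log series top 100 uM, 0.5% DMSO, duplicate. JUN mRNA by qRT-PCR (Fluidigm), housekeeping-normalized (ACTB/GAPDH/POLR2A); bidirectional curve fit vs DMSO baseline.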

Read-out in experiment [4]: Lipase C (LIPC), LIPC (gene 3990)
The experiment is described as follows: LTEA_HepaRG_LIPC: Life Technologies and Expression Analysis (LTEA) Assay for Lipase C (LIPC) using HepaRG (AID 2283514). The essentials:
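HepaRG, 48 h exposure, 8-pt half-log series from 100 uM in 0.5% DMSO, duplicates. Readout: LIPC mRNA by Fluidigm qRT-PCR, housekeeping-normalized (ACTB/GAPDH/POLR2A). Gain or loss fitted bidirectionally against DMSO baseline.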

Read-out in experiment [5]: Lipoprotein lipase (LPL), LPL (gene 4023)
Kind of experiment: LTEA_HepaRG_LPL: Life Technologies and Expression Analysis (LTEA) Assay for Lipoprotein lipase (LPL) using HepaRG (AID 2283515). The essentials: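 HepaRG, 48 h exposure, 8-pt half-log dilutions from 100 uM, 0.5% DMSO vehicle, duplicates; qRT-PCR (Fluidigm array) of LPL mRNA vs housekeeping genes; bidirectional curve fit relative to DMSO baseline.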

Read-out in experiment [6]: MicroRNA 122 (MIR122), gene 406906
Kind of experiment: LTEA_HepaRG_MIR122: Life Technologies and Expression Analysis (LTEA) Assay for MicroRNA 122 (MIR122) using HepaRG (AID 2283516). Note: the transcript read is the microRNA miR-122. The essentials: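 qRT-PCR read-out (TaqMan, Fluidigm array), normalized to three housekeeping genes; HepaRG cells dosed 48 h at 8 concentrations up to 100 uM in 0.5% DMSO, duplicate; gain or loss fitted against DMSO baseline.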

Read-out in experiment [7]: matrix metalloproteinase-10 (MMP10), MMP10 (gene 4319)
The experiment is described as follows: LTEA_HepaRG_MMP10: Life Technologies and Expression Analysis (LTEA) Assay for matrix metalloproteinase-10 (MMP10) using HepaRG (AID 2283517). The procedure, abridged:
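Transcript levels come from Fluidigm qRT-PCR normalized to three housekeeping genes, with curves fitted bidirectionally against 0.5% DMSO. Human HepaRG cells were dosed for 48 hours at concentrations up to 100 uM.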

Read-out in experiment [8]: MYC, MYC (gene 4609)
Kind of experiment: LTEA_HepaRG_MYC: Life Technologies and Expression Analysis (LTEA) Assay for MYC using HepaRG (AID 2283518). The essentials:
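HepaRG, ~100,000 cells/well, collagen I; 48 h plating; serum-free induction medium; 48 h dosing, duplicate, 100 uM top, half-log, 0.5% DMSO; total RNA → qRT-PCR MYC; gain/loss fit vs DMSO.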

Read-out in experiment [9]: matrix metalloproteinase-3 (MMP3), MMP3 (gene 4314)
The experiment is described as follows: LTEA_HepaRG_MMP3: Life Technologies and Expression Analysis (LTEA) Assay for matrix metalloproteinase-3 (MMP3) using HepaRG (AID 2283519). The essentials: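 qRT-PCR read-out of MMP3 mRNA (normalised to three housekeeping genes) in HepaRG liver cells after 48 h chemical exposure; 8-point half-log series, top 100 uM, 0.5% DMSO vehicle. Bidirectional curve fitting against DMSO baseline.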

Read-out in experiment [10]: Paternally Expressed 10 (PEG10), PEG10 (gene 23089)
The experiment is described as follows: LTEA_HepaRG_PEG10: Life Technologies and Expression Analysis (LTEA) Assay for Paternally Expressed 10 (PEG10) using HepaRG (AID 2283520). The procedure, abridged:
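qRT-PCR read-out: PEG10 mRNA normalised to three housekeeping genes, fitted bidirectionally against 0.5% DMSO vehicle. HepaRG cells received test chemicals for 48 h in serum-free induction medium, 8 points, top 100 uM, half-log steps.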

Read-out in experiment [11]: Nuclear factor NF-kappa-B p105 subunit (Homo sapiens) (UniProt P19838)
The experiment is described as follows: LTEA_HepaRG_NFKB1: Life Technologies and Expression Analysis (LTEA) Assay for Nuclear Factor Kappa B Subunit 1 (NFKB1) using HepaRG (AID 2283521).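 Note: differentiated human HepaRG liver cells in serum-free induction medium; TaqMan qRT-PCR transcript normalised to ACTB GAPDH and POLR2A housekeeping genes.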 The procedure, abridged: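 HepaRG, 48 h exposure; 8-pt half-log series from 100 uM in 0.5% DMSO; duplicates. Readout: NFKB1 mRNA by qRT-PCR (Fluidigm arrays), housekeeping-normalized. Gain/loss fit vs DMSO baseline.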

Read-out in experiment [12]: Protein phosphatase 2A (PPP2R4), PTPA (gene 5524)
The experiment is described as follows: LTEA_HepaRG_PPP2R4: Life Technologies and Expression Analysis (LTEA) Assay for Protein phosphatase 2A (PPP2R4) using HepaRG (AID 2283522). The essentials: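 HepaRG, 48 h exposure, 8-pt half-log series from 100 uM, 0.5% DMSO vehicle, duplicates. Readout: PPP2R4 mRNA, Fluidigm qRT-PCR, housekeeping-normalized. Bidirectional curve fit vs DMSO baseline.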

Read-out in experiment [13]: Phosphatase and tensin (PTEN), PTEN (gene 5728)
The experiment is described as follows: LTEA_HepaRG_PTEN: Life Technologies and Expression Analysis (LTEA) Assay for Phosphatase and tensin (PTEN) using HepaRG (AID 2283523). The essentials:
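HepaRG, 48 h exposure, 8-pt half-log series from 100 uM top, 0.5% DMSO vehicle, duplicates. Readout: Fluidigm qRT-PCR of PTEN transcript; housekeeping normalization (ACTB, GAPDH, POLR2A). Gain or loss fitted relative to DMSO baseline.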

Read-out in experiment [14]: solute carrier (SLC22A1), SLC22A1 (gene 6580)
Kind of experiment: LTEA_HepaRG_SLC22A1: Life Technologies and Expression Analysis (LTEA) Assay for solute carrier (SLC22A1) using HepaRG (AID 2283524). The essentials: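 qRT-PCR readout (TaqMan, Fluidigm arrays) of SLC22A1 transcript, normalized to three housekeeping genes; bidirectional curve fit relative to 0.5% DMSO vehicle. Differentiated human HepaRG cells, 48 h chemical exposure, top concentration 100 uM, half-log steps, eight points.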

Read-out in experiment [15]: Pyruvate Dehydrogenase Kinase 4 (PDK4), PDK4 (gene 5166)
The experiment is described as follows: LTEA_HepaRG_PDK4: Life Technologies and Expression Analysis (LTEA) Assay for Pyruvate Dehydrogenase Kinase 4 (PDK4) using HepaRG (AID 2283525). The procedure, abridged:
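HepaRG (human liver line), 48 h chemical exposure, 8-pt half-log CRC top 100 uM, 0.5% DMSO vehicle, duplicates. Readout: TaqMan qRT-PCR of PDK4 mRNA, housekeeping-normalized; gain/loss fit relative to DMSO baseline.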

Read-out in experiment [16]: NAD(P)H dehydrogenase [quinone] 1 (NQO1), NQO1 (gene 1728)
The experiment is described as follows: LTEA_HepaRG_NQO1: Life Technologies and Expression Analysis (LTEA) Assay for NAD(P)H dehydrogenase [quinone] 1 (NQO1) using HepaRG (AID 2283526). The procedure, abridged: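 qRT-PCR read-out (Fluidigm TaqMan), normalized to three housekeeping genes, after 48 h chemical exposure of HepaRG cells. Concentrations: eight points, top 100 uM, half-log steps, 0.5% DMSO vehicle. Gain or loss of signal fitted relative to DMSO.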

Read-out in experiment [17]: Nuclear factor erythroid 2-related factor 2 (Homo sapiens) (UniProt Q16236)
The experiment is described as follows: LTEA_HepaRG_NFE2L2: Life Technologies and Expression Analysis (LTEA) Assay for Nuclear factor erythroid 2-related factor 2 (NFE2L2) Transcription Factor using HepaRG (AID 2283527).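 Note: TaqMan qRT-PCR transcript level normalised to ACTB GAPDH and POLR2A housekeeping genes.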 The procedure, abridged:
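HepaRG, 48 h dosing, 8-pt half-log series from 100 uM in 0.5% DMSO, duplicates. Read-out: NFE2L2 mRNA by qRT-PCR (ACTB/GAPDH/POLR2A normalization). Bidirectional curve fit vs DMSO baseline.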

Read-out in experiment [18]: succinate dehydrogenase complex iron sulfur subunit B (SDHB), SDHB (gene 6390)
Kind of experiment: LTEA_HepaRG_SDHB: Life Technologies and Expression Analysis (LTEA) Assay for succinate dehydrogenase complex iron sulfur subunit B (SDHB) using HepaRG (AID 2283528). The procedure, abridged: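 Readout is SDHB transcript level by qRT-PCR, normalised to three housekeeping genes and fitted bidirectionally against 0.5% DMSO vehicle. Human HepaRG cells were treated for 48 h at up to 100 uM.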

Read-out in experiment [19]: Signal transducer and activator of transcription 3 (Homo sapiens) (UniProt P40763)
The experiment is described as follows: LTEA_HepaRG_STAT3: Life Technologies and Expression Analysis (LTEA) Assay for Signal transducer and activator of transcription (STAT3) using HepaRG (AID 2283529). The procedure, abridged: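 HepaRG, 48 h exposure, 8-pt half-log series (top 100 uM), 0.5% DMSO vehicle, duplicates. Readout: STAT3 transcript by Fluidigm qRT-PCR, housekeeping-normalized; bidirectional fit vs DMSO baseline.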

Read-out in experiment [20]: Interleukin 6 Receptor (IL6R), IL6R (gene 3570)
The experiment is described as follows: LTEA_HepaRG_IL6R: Life Technologies and Expression Analysis (LTEA) Assay for Interleukin 6 Receptor (IL6R) using HepaRG (AID 2283510). The procedure, abridged: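 HepaRG, 48 h exposure, 8-pt half-log series, top 100 uM, 0.5% DMSO vehicle, duplicates. Read-out: TaqMan qRT-PCR of IL6R transcript, housekeeping-gene normalized. Gain or loss fitted relative to DMSO baseline.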

Calls of active or inactive are those of the source. Rule for the calls: active = hit-call score of the fitted dose curve at least 0.9, where 1 is the maximum; inactive = score below 0.9.

In PubChem BioAssay (EPA / NIEHS) one finds outcome and AC50 data, which are given here for four compounds.

Sequence of Nuclear factor erythroid 2-related factor 2 (Homo sapiens) (Q16236 whole entry, looked up): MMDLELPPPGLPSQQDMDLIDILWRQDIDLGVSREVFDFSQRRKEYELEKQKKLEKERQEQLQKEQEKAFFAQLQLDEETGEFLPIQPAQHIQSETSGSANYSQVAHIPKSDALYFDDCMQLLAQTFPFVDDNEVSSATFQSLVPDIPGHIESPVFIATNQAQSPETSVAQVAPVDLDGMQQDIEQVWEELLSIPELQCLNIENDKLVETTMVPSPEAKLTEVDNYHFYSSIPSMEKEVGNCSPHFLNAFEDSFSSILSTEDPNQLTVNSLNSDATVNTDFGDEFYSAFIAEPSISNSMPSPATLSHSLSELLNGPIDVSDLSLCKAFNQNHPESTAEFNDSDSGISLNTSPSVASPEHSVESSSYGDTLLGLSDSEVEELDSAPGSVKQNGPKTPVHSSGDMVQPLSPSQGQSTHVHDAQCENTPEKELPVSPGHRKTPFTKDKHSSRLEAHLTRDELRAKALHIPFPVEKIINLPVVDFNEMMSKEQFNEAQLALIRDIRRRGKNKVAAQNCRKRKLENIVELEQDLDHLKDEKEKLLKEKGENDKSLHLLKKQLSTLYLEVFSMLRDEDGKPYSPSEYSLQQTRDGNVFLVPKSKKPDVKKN
Sequence of Nuclear factor NF-kappa-B p105 subunit (Homo sapiens) (P19838 whole entry, looked up): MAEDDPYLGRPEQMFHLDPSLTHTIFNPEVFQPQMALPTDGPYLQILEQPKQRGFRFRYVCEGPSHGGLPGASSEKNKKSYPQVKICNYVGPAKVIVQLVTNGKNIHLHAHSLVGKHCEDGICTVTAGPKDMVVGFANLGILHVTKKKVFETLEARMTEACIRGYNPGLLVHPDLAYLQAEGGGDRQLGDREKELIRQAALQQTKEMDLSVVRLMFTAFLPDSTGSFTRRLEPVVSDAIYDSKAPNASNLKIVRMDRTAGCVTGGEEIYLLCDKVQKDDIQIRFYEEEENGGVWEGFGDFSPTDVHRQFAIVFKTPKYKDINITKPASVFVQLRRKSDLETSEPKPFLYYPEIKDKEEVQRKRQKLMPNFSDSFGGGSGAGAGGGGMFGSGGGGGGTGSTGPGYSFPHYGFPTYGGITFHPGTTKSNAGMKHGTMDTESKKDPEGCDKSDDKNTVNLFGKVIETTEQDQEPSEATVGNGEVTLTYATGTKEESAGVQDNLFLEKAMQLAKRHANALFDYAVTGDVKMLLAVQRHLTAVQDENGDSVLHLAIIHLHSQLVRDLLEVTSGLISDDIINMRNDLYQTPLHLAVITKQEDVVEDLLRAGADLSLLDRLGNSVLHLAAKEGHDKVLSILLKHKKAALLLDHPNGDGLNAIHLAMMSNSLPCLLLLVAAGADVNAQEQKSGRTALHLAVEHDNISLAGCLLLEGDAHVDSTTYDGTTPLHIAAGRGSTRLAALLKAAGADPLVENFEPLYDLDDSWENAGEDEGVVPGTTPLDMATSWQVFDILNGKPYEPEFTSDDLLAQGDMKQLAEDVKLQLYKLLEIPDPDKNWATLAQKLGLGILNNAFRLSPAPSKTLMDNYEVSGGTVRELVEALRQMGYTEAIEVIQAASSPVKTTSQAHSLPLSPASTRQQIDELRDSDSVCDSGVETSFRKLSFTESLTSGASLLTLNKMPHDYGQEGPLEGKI
Sequence of Signal transducer and activator of transcription 3 (Homo sapiens) (P40763 whole entry, looked up): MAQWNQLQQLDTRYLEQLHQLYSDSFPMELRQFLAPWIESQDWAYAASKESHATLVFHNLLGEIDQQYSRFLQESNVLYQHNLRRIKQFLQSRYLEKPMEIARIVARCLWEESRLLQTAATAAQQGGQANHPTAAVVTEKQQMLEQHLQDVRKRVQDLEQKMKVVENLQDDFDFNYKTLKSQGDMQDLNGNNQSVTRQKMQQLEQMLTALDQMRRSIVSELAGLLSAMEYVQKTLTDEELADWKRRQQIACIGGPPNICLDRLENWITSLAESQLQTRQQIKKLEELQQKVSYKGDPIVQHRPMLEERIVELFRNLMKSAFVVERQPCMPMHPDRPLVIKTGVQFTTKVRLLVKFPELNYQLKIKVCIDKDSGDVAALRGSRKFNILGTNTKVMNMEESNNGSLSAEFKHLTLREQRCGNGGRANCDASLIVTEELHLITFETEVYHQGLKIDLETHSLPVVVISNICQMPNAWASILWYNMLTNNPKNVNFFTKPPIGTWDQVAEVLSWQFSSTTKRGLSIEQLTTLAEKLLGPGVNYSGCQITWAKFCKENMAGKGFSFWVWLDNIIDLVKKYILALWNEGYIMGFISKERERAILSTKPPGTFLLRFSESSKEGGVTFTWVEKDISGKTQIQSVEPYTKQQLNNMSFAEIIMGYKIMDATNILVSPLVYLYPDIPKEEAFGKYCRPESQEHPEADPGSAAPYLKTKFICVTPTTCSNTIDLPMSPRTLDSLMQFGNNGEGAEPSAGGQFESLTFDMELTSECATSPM

As to `C=C(C)CN(CC)c1c([N+](=O)[O-])cc(C(F)(F)F)cc1[N+](=O)[O-]`, the compound was classed as inactive in experiment [1], in experiment [2], in experiment [3], in experiment [4], in experiment [5] and in experiment [6]. The call in experiment [7], in experiment [8], in experiment [9], in experiment [10], in experiment [11] and in experiment [12] was inactive. Moreover, the compound was called inactive in [13], in [14], in experiment [15], in experiment [16], in experiment [17] and in experiment [18]. Moreover, the outcome in experiment [19] was inactive.
For the compound `CCCCC(C#N)(Cn1cncn1)c1ccc(Cl)cc1` (stereo unspecified), the compound was classed as inactive in [20], in [1], in experiment [2], in experiment [3], in [4] and in experiment [5]. In addition, the call in experiment [6], in [7], in experiment [10], in experiment [12], in experiment [13] and in experiment [15] was inactive. For the same compound, the call in [16], in experiment [17], in experiment [18] and in experiment [19] was inactive. In addition, the AC50 (as a rule, the midpoint of the concentration-response curve, whichever way the signal moves) in experiment [9] is 73.1 µM (active).
For `CNC(=O)Oc1cccc2ccccc12`, the result in [20], in [1], in experiment [2], in [3], in [4] and in [5] was inactive. For the same compound, the compound was classed as inactive in experiment [6], in experiment [7], in experiment [9], in experiment [10], in experiment [11] and in experiment [12]. Also, the compound was called inactive in experiment [13], in experiment [15], in [16], in [17], in experiment [18] and in experiment [19].
Regarding `CNC(=O)N(C)c1nnc(C(C)(C)C)s1`, the result in [20], in experiment [1], in experiment [3], in experiment [4], in experiment [5] and in experiment [6] was inactive. The compound was classed as inactive in experiment [7], in [9], in [10], in experiment [11], in experiment [12] and in [13]. In addition, the compound was called inactive in [15], in [16], in experiment [17], in experiment [18] and in experiment [19].
